Several values for one entry are separate records, joined by “and”; a condition that tells them apart may be missing. Identical values can stand only once. Inconclusive results are not listed. Entries that show only a call come without a potency. Some structures have more than one record in an assay (separate samples or runs), and their calls can disagree. Activity calls are given as the source filed them. Unless noted, the call rests on the fitted dose curve; in most records, active means well fitted curve in the direction sought with a large enough effect in the repeat runs; inconclusive means weak or mixed curves; inactive means no such curve, though single readings can be large; an effect the other way counts as inactive or inconclusive.
Legend:
[1] = qHTS assay to test for compound auto fluorescence at 535 nm (green) in HEK293 cells (AID 720680)
[2] = qHTS assay to test for compound auto fluorescence at 460 nm (blue) in HEK293 cell free culture (AID 720681)
Method in brief: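 Blue fluorescence (Ex 405/Em 460 nm, triamterene-equivalent) was read immediately after pin transfer of compound or DMSO into medium (DMEM, 10% FBS) without cells.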

[3] = qHTS assay to test for compound auto fluorescence at 535 nm (green) in HEK293 cell free culture (AID 720682)
Method in brief: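 Green-channel intensity (Ex/Em 485/535 nm) was recorded from compound-treated wells containing only DMEM with 10% FBS. Fluorescein provided the equivalency standard.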

[4] = qHTS assay to test for compound auto fluorescence at 590 nm (red) in HEK293 cell free culture (AID 720683)
Method in brief: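 Red-channel autofluorescence of compounds in culture medium (DMEM, 10% FBS), no cells, measured at 540/590 nm. Rose Bengal sodium is the reference fluorophore for equivalence.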

[5] = qHTS assay to test for compound auto fluorescence at 590 nm (red) in HepG2 cell free culture (AID 720684)
Method in brief: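 Steps: dispense MEM/10% FBS medium, no cells; pin compound or DMSO vehicle; read red channel, Ex/Em 540/590 nm. Output given as Rose Bengal sodium equivalents.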

[6] = qHTS assay to test for compound auto fluorescence at 460 nm (blue) in HepG2 cell free culture (AID 720685)
Method in brief: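 Compound (23 nL) or DMSO pinned into cell-free MEM with 10% FBS; blue fluorescence read at 405/460 nm excitation/emission, expressed as auto-fluorescence equivalency to triamterene.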

[7] = qHTS assay to test for compound auto fluorescence at 535 nm (green) in HepG2 cell free culture (AID 720686)
[8] = qHTS assay to test for compound auto fluorescence at 460 nm (blue) in HepG2 cells (AID 720687)
Method in brief: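 Blue-channel autofluorescence (Ex/Em 405/460 nm, triamterene-equivalent) was measured after 1 hr compound exposure at 37 C, 5% CO2. Cells were HepG2, plated overnight at 37 C in MEM plus 10% FBS.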

[9] = target: Glucocorticoid receptor (Homo sapiens) (UniProt P04150); assay: qHTS assay to identify small molecule agonists of the glucocorticoid receptor (GR) signaling pathway (AID 720691; active means well fitted activation curve with a large enough effect in the signal ratio in the repeat runs, not every such curve was filed as active; the % refers to the signal ratio; further: potency means the concentration at half of the fitted maximal effect)
Method in brief: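 Agonist mode in a HeLa line carrying a GRE-controlled beta-lactamase reporter. Compounds act for 18 h at 37 C before a 2 h room-temperature FRET substrate step and fluorescence reading.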

[10] = target: Glucocorticoid receptor (Homo sapiens) (UniProt P04150); assay: qHTS assay to identify small molecule antagonists of the glucocorticoid receptor (GR) signaling pathway (AID 720692; active means well fitted inhibition curve with a large enough effect in the signal ratio in the repeat runs, not every such curve was filed as active; the % refers to the signal ratio)
Method in brief: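 Cells plated, rested 4 h at 37 C/5% CO2; compounds in DMSO pin-transferred; dexamethasone added to 5 nM final; 18 h at 37 C; B/G FRET substrate added, 2 h room temperature; fluorescence measured.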

[11] = qHTS assay to identify small molecule antagonists of the glucocorticoid receptor (GR) signaling pathway - cell viability counter screen (AID 720693); further: nearly all actives have a fitted effect of over 55% in size
[12] = qHTS assay for identifying genotoxic compounds that show differential cytotoxicity against isogenic chicken DT40 cell lines with known DNA damage response pathways - wild type cell line (AID 743012); further: nearly all actives have a fitted effect of over 60% in size; further: potency means the concentration at half of the fitted maximal effect
Method in brief: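 Cells (DT40 wild type, 300/well) are treated with DMSO-dissolved compounds after a ~0.5 h pre-incubation and kept 40 h at 37 C/5% CO2. Viability is then measured by CellTiter-Glo luminescence following 30 min at room temperature.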

[13] = qHTS assay for identifying genotoxic compounds that show differential cytotoxicity against isogenic chicken DT40 cell lines with known DNA damage response pathways - Rev3 mutant cell line (AID 743014); further: nearly all actives have a fitted effect of over 55% in size; further: potency means the concentration at half of the fitted maximal effect
[14] = qHTS assay for identifying genotoxic compounds that show differential cytotoxicity against isogenic chicken DT40 cell lines with known DNA damage response pathways - Rad54/Ku70 mutant cell line (AID 743015); further: nearly all actives have a fitted effect of over 60% in size; further: potency means the concentration at half of the fitted maximal effect
[15] = qHTS assay to identify small molecule antagonists of the androgen receptor (AR) signaling pathway - cell viability counter screen (AID 743033; further: nearly all actives have a fitted effect of over 45% in size)
[16] = qHTS assay to identify small molecule antagonists of the androgen receptor (AR) signaling pathway using the MDA cell line - cell viability counter screen (AID 743041; further: nearly all actives have a fitted effect of over 45% in size)
Method in brief: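 Cells were plated at 3,000 per well and left 5 h. Compounds in DMSO were then pinned in, followed by R1881. After 16 h at 37C, CellTiter-Fluor fluorescence gave viability.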

[17] = target: Androgen receptor (Homo sapiens) (UniProt P10275); assay: qHTS assay to identify small molecule antagonists of the androgen receptor (AR) signaling pathway (AID 743035; active means well fitted inhibition curve with a large enough effect in the signal ratio in the repeat runs, not every such curve was filed as active; the % refers to the signal ratio)
Method in brief: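 Antagonism is scored as loss of R1881-driven beta-lactamase reporter expression in HEK293 cells carrying the reporter under a UAS element, after 16 h co-treatment at 37C and a 2 h room-temperature FRET substrate read.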

[18] = target: Androgen receptor (Homo sapiens) (UniProt P10275); assay: qHTS assay to identify small molecule agonists of the androgen receptor (AR) signaling pathway (AID 743036; active means well fitted activation curve with a large enough effect in the signal ratio in the repeat runs, with a control signal flat, not every such curve was filed as active; the % refers to the signal ratio)
Method in brief: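 Cell-based FRET reporter assay: HEK293 line with a UAS-beta-lactamase construct, compounds added in DMSO, 16 h exposure at 37C, then 2 h substrate step at room temperature and fluorescence intensity read.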

[19] = target: Androgen receptor (Homo sapiens) (UniProt P10275); assay: qHTS assay to identify small molecule agonists of the androgen receptor (AR) signaling pathway using the MDA cell line (AID 743040; further: nearly all actives have a fitted effect of over 20% in size)
Method in brief: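 Cells plated, 5 h at 37C/0% CO2; compound or DMSO pinned; 16 h at 37C; ONE-Glo added; luminescence measured after 30 min at room temperature. Reporter line: MDA-kb2 with MMTV-luciferase responsive to AR and GR.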

[20] = target: Androgen receptor (Homo sapiens) (UniProt P10275); assay: qHTS assay to identify small molecule antagonists of the androgen receptor (AR) signaling pathway using the MDA cell line (AID 743042; further: nearly all actives have a fitted effect of over 55% in size)
Method in brief: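 Antagonist mode: compounds plus R1881 agonist added to MDA-kb2 AR-luc cells, incubated 16 h at 37C. Luciferase reporter luminescence quantified, with multiplexed CellTiter-Fluor readout for cell viability.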

Sequence of Glucocorticoid receptor (Homo sapiens) (P04150 whole entry, looked up): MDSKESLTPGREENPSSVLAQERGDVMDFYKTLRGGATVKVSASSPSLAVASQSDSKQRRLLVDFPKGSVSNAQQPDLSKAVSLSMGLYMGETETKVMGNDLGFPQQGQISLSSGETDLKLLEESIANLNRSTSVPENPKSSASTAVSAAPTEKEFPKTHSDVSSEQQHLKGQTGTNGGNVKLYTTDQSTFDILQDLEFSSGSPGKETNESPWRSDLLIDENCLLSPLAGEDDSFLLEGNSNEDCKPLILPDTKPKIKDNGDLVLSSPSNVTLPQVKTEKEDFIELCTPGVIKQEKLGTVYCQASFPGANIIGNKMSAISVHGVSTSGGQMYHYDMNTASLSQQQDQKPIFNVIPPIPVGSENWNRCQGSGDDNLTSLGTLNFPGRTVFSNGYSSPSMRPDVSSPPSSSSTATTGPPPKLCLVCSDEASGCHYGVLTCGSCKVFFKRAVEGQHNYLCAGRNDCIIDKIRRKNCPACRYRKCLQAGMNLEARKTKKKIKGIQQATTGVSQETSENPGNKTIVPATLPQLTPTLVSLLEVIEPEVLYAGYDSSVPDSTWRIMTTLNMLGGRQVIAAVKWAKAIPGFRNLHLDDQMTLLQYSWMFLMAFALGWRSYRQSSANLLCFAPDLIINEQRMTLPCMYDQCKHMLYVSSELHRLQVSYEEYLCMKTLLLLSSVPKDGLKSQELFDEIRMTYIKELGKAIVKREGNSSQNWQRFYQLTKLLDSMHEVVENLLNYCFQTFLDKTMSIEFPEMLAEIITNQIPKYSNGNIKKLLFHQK
Sequence of Androgen receptor (Homo sapiens) (P10275 whole entry, looked up): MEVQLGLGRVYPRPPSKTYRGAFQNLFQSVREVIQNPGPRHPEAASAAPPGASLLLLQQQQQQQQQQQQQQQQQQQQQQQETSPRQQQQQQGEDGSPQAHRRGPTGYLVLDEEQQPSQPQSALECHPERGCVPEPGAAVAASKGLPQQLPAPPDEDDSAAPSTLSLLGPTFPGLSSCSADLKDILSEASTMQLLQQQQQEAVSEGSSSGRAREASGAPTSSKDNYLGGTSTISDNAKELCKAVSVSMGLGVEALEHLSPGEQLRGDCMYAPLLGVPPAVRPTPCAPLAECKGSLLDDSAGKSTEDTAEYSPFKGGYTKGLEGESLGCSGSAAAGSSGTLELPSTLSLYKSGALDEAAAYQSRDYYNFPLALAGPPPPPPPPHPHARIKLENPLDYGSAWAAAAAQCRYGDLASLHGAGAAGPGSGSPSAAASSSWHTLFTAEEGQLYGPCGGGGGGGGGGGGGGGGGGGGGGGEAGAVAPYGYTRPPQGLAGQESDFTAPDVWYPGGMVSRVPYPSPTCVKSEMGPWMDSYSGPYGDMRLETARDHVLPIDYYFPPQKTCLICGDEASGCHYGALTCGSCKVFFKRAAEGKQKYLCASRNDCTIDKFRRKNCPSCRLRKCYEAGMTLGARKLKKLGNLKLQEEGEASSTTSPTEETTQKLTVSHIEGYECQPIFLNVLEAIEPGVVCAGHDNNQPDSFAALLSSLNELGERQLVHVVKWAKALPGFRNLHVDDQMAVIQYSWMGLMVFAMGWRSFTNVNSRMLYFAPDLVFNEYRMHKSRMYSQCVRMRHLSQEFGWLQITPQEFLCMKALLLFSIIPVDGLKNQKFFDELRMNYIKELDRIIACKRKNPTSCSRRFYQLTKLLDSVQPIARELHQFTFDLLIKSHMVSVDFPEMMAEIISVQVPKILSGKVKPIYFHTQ

| SMILES | Potency [1] | outcome [2] | Potency [3] | Potency [4] | Potency [5] | outcome [6] | Potency [7] | outcome [8] | Potency [9] | Potency [10] | Potency [11] | Potency [12] | Potency [13] | Potency [14] | Potency [15] | Potency [16] | Potency [17] | outcome [18] | Potency [19] | Potency [20] |
| --- | --- | --- | --- | --- | --- | --- | --- | --- | --- | --- | --- | --- | --- | --- | --- | --- | --- | --- | --- | --- |
| O=C(/C=C/c1ccccc1)OCc1ccccc1 | inactive | inactive | inactive | inactive | inactive | inactive | inactive | inactive | inactive | inactive | inactive | inactive and 54.5 µM (active) | inactive and 38.6 µM (active) | inactive and 43.3 µM (active) | inactive | inactive | – | – | – | – |
| CCCCC(CC)COC(=O)c1ccc(N(C)C)cc1 (configuration not stated) | inactive | inactive | inactive | inactive | inactive | inactive | inactive | inactive | inactive | inactive | inactive | inactive | – | inactive and 43.3 µM (active) | inactive | inactive | – | – | – | – |
| O=C(OCc1ccccc1)c1ccccc1O | inactive | inactive | inactive | inactive | inactive | inactive | inactive | inactive | inactive | inactive | inactive | – | – | – | inactive | inactive | – | – | – | – |
| Nc1ccc(S(=O)(=O)Nc2cnc3ccccc3n2)cc1 | inactive | inactive | inactive | inactive | inactive | inactive | inactive | inactive | inactive | inactive | – | inactive | – | inactive | inactive | inactive | – | – | – | – |
| CC(C)OC=O | inactive | inactive | inactive | inactive | inactive | inactive | inactive | inactive | inactive | inactive | inactive | inactive | – | inactive | inactive | inactive | – | – | – | – |
| C/C=C/C(=O)O | inactive | inactive | inactive | inactive | inactive | inactive | inactive | inactive | inactive | inactive | inactive | inactive | inactive | inactive | inactive | inactive | – | – | – | – |
| Cc1ncc[nH]1 | inactive | inactive | inactive | inactive | inactive | inactive | inactive | inactive | inactive | inactive | inactive | inactive | – | inactive | inactive | inactive | – | – | – | – |
| CCCCC(CC)COCC1CO1 (configuration not stated) | inactive | inactive | inactive | inactive | inactive | inactive | inactive | inactive | inactive | inactive | – | inactive | – | inactive | inactive | inactive | – | – | – | – |
| OC1CCCCCCCCCCC1 | inactive | inactive | inactive | inactive | inactive | inactive | inactive | inactive | inactive | inactive | inactive | inactive | – | – | inactive | inactive | – | – | – | – |
| Cc1c(OCC(F)(F)F)ccnc1CS(=O)c1nc2ccccc2[nH]1 (configuration not stated) | inactive | inactive | inactive | inactive | inactive | inactive | inactive | inactive | inactive | inactive | inactive | inactive | inactive and 54.5 µM (active) | – | inactive | inactive | – | – | – | – |
| CN(C)C(=N)N=C(N)N | inactive | inactive | inactive | inactive | inactive | inactive | inactive | inactive | 2.56 µM (active) and inactive | inactive | – | – | – | – | inactive | inactive | – | – | – | – |
| CCCCOCCOCCOCCO | inactive | inactive | inactive | inactive | inactive | inactive | inactive | inactive | – | – | inactive | inactive | – | inactive | inactive | inactive | – | – | – | – |
| CC(=O)CC/C=C(\C)CCC=C(C)C | inactive | inactive | inactive | inactive | inactive | inactive | inactive | inactive | – | – | inactive | inactive | inactive | inactive | inactive | inactive | – | – | – | – |
| Oc1ccc(O)cc1 | inactive | inactive | inactive | inactive | inactive | inactive | inactive | inactive | inactive | – | – | 23.7 µM (active) and 9.63 µM (active) and 61.1 µM (active) | 18.8 µM (active) and 24.2 µM (active) and 48.6 µM (active) | – | inactive | inactive | – | – | – | – |
| c1ccncc1 | inactive | inactive | inactive | inactive | inactive | inactive | inactive | inactive | – | – | – | inactive | – | – | inactive | inactive | – | – | – | – |
| Cc1cccc([N+](=O)[O-])c1C | inactive | inactive | inactive | inactive | inactive | inactive | inactive | inactive | – | – | – | inactive | inactive | inactive | inactive | inactive | inactive | inactive | inactive | inactive |
